Data taken from PubChem BioAssay (EPA / NIEHS).
Values joined by “and” are separate entries in the source; they are usually repeats but may differ in a detail not shown here. Equal entries are not always repeated. More than one record can exist for a structure, and the calls need not agree. Active and inactive are the calls of the source. How the source made its calls: active means hit-call score of the fitted dose curve at least 0.9, where 1 is the maximum; inactive means score below 0.9.

Experiment: CCTE_Shafer_MEA_dev_network_spike_peak: CCTE's Neural Network Formation Assay for Mean Number of Electrodes in Network Spike, Shafer Lab (AID 2284049)
Protocol: CCTE_Shafer_MEA_dev assay is conducted using Axion Biosystems 48 well microelectrode array (MEA) plates and Maestro recording system. Each well of the MEA plate contains a grid of 16 microelectrodes embedded in the culture surface. Electrically active cells, such as neurons, can be cultured over the electrodes, and electrical activity in these cells can be recorded extracellularly. The spontaneous firing of neurons is captured from each electrode on a microsecond timescale providing both temporally and spatially precise data. […] The CCTE_Shafer_MEA_dev assay uses primary cultures of rat cortical neurons. Recordings are made on days post-plating 5, 7, 9 and 12. As these cultures mature over time, neural networks develop functional activity and form cohesive networks in which electrical activity can be highly coordinated. CCTE_Shafer_MEA_dev_network_spike_peak is 1 of 19 assay components of the CCTE_Shafer_MEA_dev assay. It measures the average number of electrodes participating at the peak of a network spike (the peak of a temporally-clustered group of action potential firing across multiple electrodes) during a recording in a microelectrode array (MEA) using Axion Biosystems Maestro 768 channel amplifier with the AxIS adaptive spike detector. To collapse across multiple recordings made on days post-plating 5, 7, 9 and 12, the trapezoidal area-under-the-curve of the component is calculated.Data from the assay component CCTE_Shafer_MEA_dev_network_spike_peak was analyzed into 1 assay endpoint. This assay endpoint, CCTE_Shafer_MEA_dev_network_spike_peak, was analyzed in the negative analysis fitting direction relative to DMSO as the negative control and baseline of activity. Using a type of functional reporter, gain or loss-of-signal activity can be used to understand electrical activity.
On the day prior to culture, each well was coated thoroughly with 150 uL of 0.05% polyethyleneimine (PEI, Sigma Cat P3143) in 50 mM HEPES (Sigma Cat H7523) at a pH of 8. The plate was incubated at 37C for one hour. PEI was rinsed out with 500 uL of sterile water three times. Plates were stored at 4C until the day of culture. This culture was plated at a seeding density of 1.5 x 10^5 cells/well on a 48-well MEA plate, prepared as described above. Cells were administered via a 25 uL media/laminin ([…]; Sigma Cat L2020-1MG) drop directly onto the microelectrode array, as adding the cells with the laminin results in better attachment than pre-coating with laminin. After 2 hours, an additional 475 uL of cortical media was added and the cells returned to the incubator. Exposure starts at day 0 of plating and is continued over twelve days of network development until the experiment is terminated. Cells are fed with fresh medium on DIV 5 and 9, following the recordings on those days. The entire volume of media in the well is exchanged and any vehicle or compound treatment is renewed. Complete details are found in OP-NHEERL/ISTD/SBB/TJS/2015-03-r0 (available on request, email shafer.tim@epa.gov). Measurement of the electrical activity is non-invasive, and recordings can be made from the same plate over multiple different days of the culture. In cortical neurons, this allows for the measurement of extracellular action potentials over the period during which networks form in the MEA plate.

| SMILES | outcome | AC50 |
| --- | --- | --- |
| CCNc1nc(Cl)nc(NC(C)C)n1 | inactive |  |
| COc1ccc(C(c2ccc(OC)cc2)C(Cl)(Cl)Cl)cc1 |  | 8.43 µM (active) |
| COC(=O)N(OC)c1ccccc1COc1ccn(-c2ccc(Cl)cc2)n1 |  | 72.5 nM (active) and 15.9 nM (active) |
| COP(N)(=O)SC (stereo unspecified) | inactive | 15 µM (active) |
| CC(C)(C)c1ccc(CSc2cnn(C(C)(C)C)c(=O)c2Cl)cc1 |  | 0.0022 µM (active) |
| N#Cc1nn(-c2c(Cl)cc(C(F)(F)F)cc2Cl)c(N)c1S(=O)C(F)(F)F (stereo unspecified) | inactive |  |
| CCCCNC(=O)n1c(NC(=O)OC)nc2ccccc21 |  | 15 µM (active) |
| CCCCOC(=O)c1ccccc1C(=O)OCCCC |  | 74.9 µM (active) |
| CCOc1cc(Oc2ccc(C(F)(F)F)cc2Cl)ccc1[N+](=O)[O-] |  | 6.67 µM (active) |
| C=CCC1=C(C)C(OC(=O)C2C(C=C(C)C)C2(C)C)CC1=O (stereo unspecified) |  | 2.93 µM (active) and 14.8 µM (active) |
| CCCCNC(=O)OCC#CI |  | 3.81 µM (active) and 1.53 µM (active) |
| C=CC1(C)OC(=O)N(c2cc(Cl)cc(Cl)c2)C1=O (stereo unspecified) |  | 50 µM (active) |
| Cc1ccc(-c2c(Cl)nc(C#N)n2S(=O)(=O)N(C)C)cc1 |  | 21.8 µM (active) |
| CCCCC(CC)COC(=O)c1ccccc1C(=O)OCC(CC)CCCC (stereo unspecified) |  | 15 µM (active) and 423 nM (active) and 8.09 µM (active) |
| COP(=S)(OC)Oc1nc(Cl)c(Cl)cc1Cl | inactive |  |
| CO/C=C(/C(=O)OC)c1ccccc1Oc1cc(Oc2ccccc2C#N)ncn1 |  | 1.48 µM (active) and 1.44 µM (active) |
| CCOC(=O)CC(SP(=S)(OC)OC)C(=O)OCC (stereo unspecified) |  | 14.2 µM (active) and 8.93 µM (active) |
| C=CCC1=C(C)[C@@H](OC(=O)[C@@H]2[C@@H](C=C(C)C)C2(C)C)CC1=O |  | 10 µM (active) |
| CNC(=O)ON=CC(C)(C)SC | inactive |  |
| CN(C)C(=S)SSC(=S)N(C)C |  | 0.0107 µM (active) |
